High-throughput results as filed in PubChem BioAssay.
A selection: hits, their analogues and other compounds. The true share with any hit is near 10%.
HP1b chromo inh: blocks HP1-beta chromodomain binding to methylated histone tails; Potency, µM (highest dose often 114 µM), for inactives: top-dose activity change, negative = inhibition, most hits filed as inhibitors; AlphaScreen HP1-beta / biotin-H3K9me3 peptide binding; 390,000 tested, 0.56% active; also: potency is read from the fitted curve at half-maximal effect; nearly all actives have a fitted effect of over 70% in size
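Compound inhibition of the preformed complex between 50 nM HP1-beta and 50 nM biotinylated H3K9me3 peptide was read by AlphaScreen. Buffer was PBS pH 7.4 with 0.01% Tween-20. Incubations ran 30 min at room temperature, with 10 ug/mL donor/acceptor beads.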
CtBP-E1A inh: CtBP/E1A binding inhibition. 340,000 tested, 0.49% active. AlphaScreen GST-E1A/His-CtBP binding, 1536-well; hits give low values. activity change, % (concentration not given with the values); in the data active = activity change below about -65%; inconclusive = mostly about -30% to -63%; also: % is scaled to controls: 0 for no effect and ±100 for the full control effect
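In 5 uL wells, 23 nL compound meets equimolar GST-E1A and His-CtBP (5X stock 125 nM each) for 2 h, 37 °C. Beads (5X, 50 ug/mL) then 1 h, 37 °C, dark.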
JMJD2A Tudor: blocks the human JMJD2A Tudor domain | AlphaScreen JMJD2A-Tudor / H3K4me3 peptide binding | O75164 | Potency, µM (top dose mostly 114 µM), inactives show at the highest dose activity change, negative = inhibition, most hits filed as inhibitors | 390,000 tested, 4.4% active; also: potency is read from the fitted curve at half-maximal effect; % is scaled to controls: 0 for no effect and ±100 for the full control effect; nearly all actives have a fitted effect of over 50% in size
Target sequence (O75164 whole entry, looked up, the tested form may be a part): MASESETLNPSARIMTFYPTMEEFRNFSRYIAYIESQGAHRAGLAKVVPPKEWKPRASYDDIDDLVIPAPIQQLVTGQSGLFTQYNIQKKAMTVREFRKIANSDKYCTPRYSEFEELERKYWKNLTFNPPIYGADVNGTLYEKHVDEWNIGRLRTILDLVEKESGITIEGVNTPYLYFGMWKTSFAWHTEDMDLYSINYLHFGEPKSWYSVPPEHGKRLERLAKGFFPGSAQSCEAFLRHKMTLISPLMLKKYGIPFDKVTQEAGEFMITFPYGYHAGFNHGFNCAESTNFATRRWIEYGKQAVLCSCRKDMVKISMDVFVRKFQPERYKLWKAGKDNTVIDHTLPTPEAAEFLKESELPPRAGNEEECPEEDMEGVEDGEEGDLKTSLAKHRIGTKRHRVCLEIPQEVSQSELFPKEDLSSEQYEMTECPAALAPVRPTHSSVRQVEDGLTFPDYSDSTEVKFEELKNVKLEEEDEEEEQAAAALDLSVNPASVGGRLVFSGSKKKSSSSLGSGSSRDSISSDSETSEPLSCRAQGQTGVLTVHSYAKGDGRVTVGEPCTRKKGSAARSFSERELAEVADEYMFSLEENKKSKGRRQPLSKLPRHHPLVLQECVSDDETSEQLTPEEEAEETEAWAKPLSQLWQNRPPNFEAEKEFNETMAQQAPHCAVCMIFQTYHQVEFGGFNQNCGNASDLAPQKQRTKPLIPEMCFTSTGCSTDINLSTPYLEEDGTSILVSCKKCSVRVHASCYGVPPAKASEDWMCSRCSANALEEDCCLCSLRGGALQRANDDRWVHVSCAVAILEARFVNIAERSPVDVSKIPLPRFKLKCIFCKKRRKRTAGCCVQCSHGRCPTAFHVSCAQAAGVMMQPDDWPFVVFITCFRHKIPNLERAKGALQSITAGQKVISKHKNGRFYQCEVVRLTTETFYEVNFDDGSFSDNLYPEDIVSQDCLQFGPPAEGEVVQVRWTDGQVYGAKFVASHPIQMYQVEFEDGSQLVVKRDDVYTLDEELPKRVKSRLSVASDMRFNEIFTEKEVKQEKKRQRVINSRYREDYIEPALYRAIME
G9a inh: inhibitors of human histone lysine methyltransferase G9a | Q96KQ7 | G9a H3K9 monomethylation, AlphaScreen, 2 h | Potency, µM (top dose mostly 102 µM), inactives show at the top dose activity, negative = inhibition, actives largely listed as inhibitors | 350,000 tested, 8.8% active | AID 504332; also: potency is read from the fitted curve at half-maximal effect; % is scaled to controls: 0 for no effect and ±100 for the full control effect; nearly all actives have a fitted effect of over 75% in size
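Readings reflect AlphaScreen signal from monomethyl-H3K9 antibody detection. HMT at 20 nM; substrate b-H3K9 500 nM; cofactor SAM 20 uM; 2 h RT reaction; compounds tested as titrations in qHTS with 15 min preincubation.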
BAZ2B block: BAZ2B (human) inhibition; 360,000 tested, 4.4% active; Potency, µM (series often up to 114 µM), without a hit: top-dose activity change, negative = inhibition, hits mostly inhibitors; AID 504333; AlphaScreen BAZ2B-H3K14Ac peptide displacement; Q9UIF8; also: potency is read from the fitted curve at half-maximal effect; % is scaled to controls: 0 for no effect and ±100 for the full control effect; nearly all actives have a fitted effect of over 60% in size
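Protein-peptide AlphaScreen: BAZ2B 50 nM, b-H3K14Ac 50 nM, 1x PBS pH 7.4 + 0.01% Tween-20. Preincubation 30 min RT; cpd 30 min RT (top 110 uM); beads 20 min RT, light-protected.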
Six1-Eya2 inh: inhibitors of human Six1/Eya2 interaction. 360,000 tested, 0.56% active. AlphaScreen GST-Six1/His-Eya2 binding, biochemical; hits give low values. AID 651725. Q15475+O00167. activity change, % (no concentration beside the values); in the data active = activity change below about -65%; inconclusive = mostly about -30% to -63%; also: % is scaled to controls: 0 for no effect and ±100 for the full control effect
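Homogeneous AlphaScreen proximity assay pairing GST-Six1 with His-tagged Eya2 (added as 5X mix: 250 nM and 500 nM) in 50 mM Tris pH 8.0, 300 mM NaCl, 1 mM TCEP. Glutathione donor and nickel acceptor beads; 1 h, 37 °C, dark.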
* marks the source's active call; other numbers are inactive results; ? = inconclusive; nt = not tested or not shown; [ ] = dose if it differs, or a comment. Unless noted, calls follow the shape of the dose curve; as a rule, active = well fitted inhibition curve with a large enough effect; inconclusive = small, poorly fitted or top-dose-only effect; inactive = no such curve, though single readings can be large or run the other way.

SMILES	HP1b chromo inh	CtBP-E1A inh	JMJD2A Tudor	G9a inh	BAZ2B block	Six1-Eya2 inh
Cc1ccc2c(c1)NC(=O)CC(c1ccccc1)=N2	16%	9	-11%	-6%[59 µM]	11%	-2
Cc1ccc(NCc2nnc(SCC(=O)O)n2Cc2ccccc2)cc1Cl	31%	2	-15%	-31%	-31%	5
Cc1nnc(C)c2c(C)n(-c3ccccc3N)c(C)c12	13%	-5	?	-44%	-38%	-17
CCN(CC)c1ccc(NC(=O)CCN2C(=O)c3ccccc3S2(=O)=O)c(C)c1	-4%	-6	-20%	8.9µM*	13%	4
COc1cccc(CN(C)C(=O)CSCC(=O)Nc2ccc(C)cc2)c1OC	19%	-11	-12%	6%[0.501 µM]	-6%	4
Cc1ccc(O)c(C(=O)c2cnn(-c3ccccc3)c2)c1	-6%	2	16µM*	-3%[2.33 µM]	-6%	-7
Cc1ccccc1NC(=O)c1cccnc1	26%	nt	4%	nt	13%	-4
Cn1cc([C@]2(O)C(=O)Nc3ccc(Br)cc32)c2ccccc21	nt	-1	nt	nt	nt	-16
CCc1ccc(NC(=O)CSc2nc(-c3ccccc3)c(C#N)c(=O)[nH]2)cc1	43%	nt	-16%	-17%[59 µM]	-25%	nt
COc1ccc(/C=C2/CC/C(=C\c3ccc(OC)c(OC)c3OC)C2=O)c(OC)c1OC	4%	-15	?	7.9µM*	?	0
CCCCC1=CC2=CC(=O)C(C)(OC(=O)CC)C(=O)C2=CO1 (centres undefined)	?	nt	?	nt	nt	-7
CC(C)OCCCn1c(=O)c2ccccc2n2c(CCC(=O)O)nnc12	16%	-10	-11%	2%	-35%	-9
CC1CCN(C(=O)CCN2C(=O)/C(=C/c3cccs3)SC2=S)CC1	?	-3	28µM*	32µM*	?	-26
COc1ccc(S(=O)(=O)NNC(=O)Nc2ccc(F)cc2F)c(OC)c1	11%	-5	-2%	46%	1%	5
O=C(CCS(=O)(=O)Cc1ccccc1)N1CCc2ccccc2C1	20%	10	-18%	20%[59 µM]	0%	4
CC(Sc1nc(N2CCOCC2)c2c(c1C#N)CC(C)(C)OC2)C(=O)O (centres undefined)	18%	-5	-6%	50µM*	-12%	9
CC(C)C[C@@H](C(=O)NC1CCN(Cc2ccccc2)CC1)N1C(=O)N2CCc3c([nH]c4ccccc34)[C@@]2(C)C1=O	?	-26	40µM*	?	?	?
COCCNC(=O)C1CCCN(C(=O)Cc2ccc(F)cc2)CC1 (centres undefined)	nt	2	nt	nt	nt	2
Cc1ccc(C)c(NC(=O)Cc2coc3cc(C)cc(C)c23)c1	28%	nt	-18%	-4%[59 µM]	2%	nt
Cc1ccc(C(=O)NCC(c2cccnc2)N2CCc3ccccc3C2)cc1C (centres undefined)	7%	nt	?	?	13µM*	nt
Cc1[nH]n(-c2ccccc2)c(=O)c1N=Nc1ccc2c(c1)OCO2	-4%	0	?	3.2µM*	1.8µM*	16
O=c1c2oc3ccccc3c2[nH]c(=S)n1-c1ccccc1	-27%	7	?	8.9µM*	2%	2
CCC(NC(=O)Nc1cc(OC)ccc1OC)c1c(-n2cccc2)sc2c1CCN(CC)C2 (centres undefined)	?	nt	56µM*	14µM*	40µM*	nt
O=C(Nc1ccc(Cl)c(S(=O)(=O)N2CCCC2)c1)c1nn(CCO)c(=O)c2ccccc12	1%	-21	-33%	50µM*	-29%	?
COc1ccc(-c2c(C)nn3c(-c4ccccc4)cc(-c4ccccc4)nc23)cc1OC	?	nt	-27%	?	?	nt
SMILES	HP1b chromo inh	CtBP-E1A inh	JMJD2A Tudor	G9a inh	BAZ2B block	Six1-Eya2 inh
CCOC(=O)CN1C(=O)S/C(=C/c2cccc([N+](=O)[O-])c2O)C1=O	?	nt	-11%[11.4 µM]	35µM*	?	-10
COc1ccc(NC(=O)CNC(c2ccccc2)c2ccccc2)cc1Cl	14%	2	-2%	26%	5%	6
COc1ccc(C#Cc2cnc(Cl)c3cncnc23)cc1OC	29%	nt	-30%	nt	nt	nt
Cc1ccc(/C=c2\sc3n(c2=O)CN(c2ccc(Br)cc2)CN=3)o1	-32%	-4	-5%[11.4 µM]	8.9µM*	-22%	-16
CCOc1ccc(NC(=O)CNC(=O)c2cccs2)cc1	33%	nt	-1%	-27%	-15%	1
S=C(NCCc1ccccc1)Nc1ccc(Br)cn1	11%	-5	-5%	7.1µM*	?	-2
COc1ccc(C2Nc3ccccc3C(=O)N2Cc2cccc(Cl)c2)cc1COc1ccc(NC(C)=O)cc1 (centres undefined)	nt	nt	-31%	nt	nt	nt
Cc1ccc(S(=O)(=O)NCCC(=O)NNC(=O)COc2ccc(Br)cc2)cc1C	15%[57 µM]	-1	-11%	-29%[59 µM]	8%	14
COCCn1c(=N)c(C(=O)NCc2ccco2)cc2c(=O)n3ccccc3nc21	8%	-22	-31%	56µM*	-7%	-21
CCCC(=O)NC(=S)Nc1cccc(NC(=O)c2ccccc2Cl)c1	31%	5	?	-14%[59 µM]	-6%	-5
Cc1cnc(CNc2cc(-c3ccc(N(C)C)cc3)ncn2)cn1	nt	nt	nt	-23%[0.501 µM]	nt	nt
O=C(NCCCn1ccnc1)c1ccc(-c2ccccc2)cc1	24%	nt	-17%	15%	?	-1
O=C(Nc1ccc(C2=NCCN2)cc1)c1ccc(C(=O)Nc2ccc(C3=NCCN3)cc2)c([N+](=O)[O-])c1	?	?	?	40µM*	?	-18
Cc1ccccc1C(=O)NC(=S)Nc1ccccc1N1CCCC1	?	-20	25µM*	20µM*	25µM*	?
O=C1CSC(=S)N1N=Cc1cccc(OCc2ccccc2)c1	nt	-14	nt	nt	nt	-23
Cc1ccc(N2CC(O)Cn3c2nc2c3c(=O)n(C)c(=O)n2C)cc1 (centres undefined)	31%	-6	-17%	0%	0%	1
Cc1cccc2cc3cccc(C)c3nc12	158%	nt	128%	15%[0.501 µM]	79%	3
Cc1ccc(OCCC(=O)Nc2ccc(F)c(Cl)c2)cc1	64%	2	11%	37%[59 µM]	6%	6
O=c1cc(CO)oc(CN2CCN(c3ccccc3)CC2)c1O	-6%	0	50µM*	22µM*	-31%	3
CCOc1ccc(CCNC(=O)CSc2n[nH]c(N)n2)cc1OCC	?	0	18µM*	8.9µM*	-23%	2
COc1cc(OC)c(NC(=O)c2c(C)oc3ncnc(N4CCCCC4)c23)cc1Cl	20%	nt	-10%	-6%[59 µM]	11%[57.1 µM]	nt
Cc1ccc(S(=O)(=O)c2nc(-c3ccco3)oc2SCC(N)=O)cc1	-25%	-2	-24%	?	-10%	-13
